# Screening results from PubChem BioAssay.
# Rows were chosen to be rich in hits. Some 21% of all compounds tested hit in one or more screens of this group.
# SARS PLP yeast: qHTS of Yeast-based Assay for SARS-CoV PLP; S. cerevisiae expressing SARS-CoV PLpro, growth rescue; Potency, µM (series often up to 32.9 µM), for inactives: at the top dose activity, positive = growth rescue, usual class: activators; actives 0.19% (n = 330,000); AID 485353, 2010; calls by dose curve; note: potency is the fitted concentration of half-maximal effect; 0% is about no effect; nearly all actives have a fitted effect of over 55% in size
# Pf growth 96h: Primary qHTS for delayed death inhibitors of the malarial parasite plastid, 96 hour incubation | actives 6.9% (n = 320,000) | P. falciparum luciferase reporter growth, 96 h | Potency, µM (top dose mostly 28.7 µM), inactives show at the highest dose activity change, negative = inhibition, hits mostly inhibitors; note: potency is the fitted concentration of half-maximal effect; % is set by controls: 0 for no effect and ±100 for the full control effect
#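 96 h incubation, 37 C, 5% CO2, of luciferase-reporter P. falciparum-infected RBCs (2% hematocrit, 0.05% parasitemia final) with test compounds; endpoint luminescence.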
# Pf growth 48h: Primary qHTS for delayed death inhibitors of the malarial parasite plastid, 48 hour incubation. P. falciparum luciferase growth in erythrocytes, 48 h. Potency, µM (top dose mostly 28.7 µM), for inactives: at the highest dose activity change, negative = inhibition, usual class: inhibitors. actives 5.9% (n = 310,000). AID 504832, 2011; note: potency is the fitted concentration of half-maximal effect; % is set by controls: 0 for no effect and ±100 for the full control effect
#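 Luciferase-expressing parasites in RBCs, 2% Hct / 0.1% parasitemia final; RPMI 1640 + 0.5% Albumax; 37 C, 5% CO2, one generation; luminescence read-out, lower signal = inhibition.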
# NS1 inh: qHTS Assay for Inhibitors of Influenza NS1 Protein Function; AID 2326, 2010; Potency, µM (highest dose often 46.1 µM), inactives show at the top dose activity, positive = more growth; actives 0.4% (n = 270,000); calls by dose curve; note: potency is the fitted concentration of half-maximal effect; actives are rising curves; nearly all actives have a fitted effect of over 50% in size
#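 Growth recovery, yeast-based: influenza A NS1 expressed in S. cerevisiae causes slow growth, and suppressors are detected by OD600. The parent strain without NS1 is used as positive control.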
# Shiga toxin inh: A qHTS for Small Molecule Inhibitors of Shiga Toxin | actives 9.2% (n = 290,000) | inhibition, % at 38.7 µM | Vero cells, Shiga toxin protein synthesis inhibition reporter; in the data active = inhibition mostly above about 28%, no sharp cut-off; inactive = mostly below about 43%; note: 0% is about no effect
# CHX counter: Cycloheximide Counterscreen for Small Molecule Inhibitors of Shiga Toxin | cell reporter, cycloheximide protein synthesis inhibition counterscreen | max response, % | actives 12% (n = 300,000) | AID 2314, 2010; in the data active = max response mostly above about 13%, no sharp cut-off; inactive = mostly below about 14%; note: read at 38.3 µM for the half of the compounds with a filed dose; 0% is about no effect
# * marks the source's active call; other numbers are inactive results; i = inactive; ? = inconclusive; . = not tested or not shown; [ ] = another dose, or the depositor's remark. Unless noted, calls come from the whole dose curve; as a rule, active = well fitted inhibition curve with a large enough effect; inconclusive = small, poorly fitted or top-dose-only effect, or another doubt; inactive = no such curve, though single readings can be large or run the other way.
SMILES,SARS PLP yeast,Pf growth 96h,Pf growth 48h,NS1 inh,Shiga toxin inh,CHX counter
CN(C)/C=N/c1c(C#N)cnn1-c1nc2ccccc2s1,6%,-3%,82%,-9%,87*,44*
CCN1CCN(C(=O)c2cc3cc4cc(OC)ccc4nc3s2)CC1,3%,.,22%,-7%,25*,12*
CCC(=O)N1CCc2cc(S(=O)(=O)NC(C(=O)NC3CCCc4ccccc43)C(C)C)ccc21 (stereo unspecified),?,298%,?,?,2,-3
CCC(=O)N(CC)c1nc(-c2cc(OC)ccc2OC)cs1,-8%,-30%,12µM*,9%,-12,1
O=C(/C=N/NC(=O)c1ccccc1Br)c1ccccc1,-1%,31%,23%,-8%,81*,46*
O=C(C[C@@H]1C/C=C\CC[C@@H](Cc2ccc(F)cc2)C(=O)OC[C@@H]2CCCN2C1=O)N[C@H](CO)Cc1ccccc1,2%,.,.,.,.,.
Cc1cccc(OCC(O)Cn2c(N3CCCCC3)nc3c2c(=O)n(C)c(=O)n3C)c1 (stereo unspecified),1%,?,?,-2%,-7,1
O=C1OC(c2cccs2)=N/C1=C\c1ccc(-c2ccccc2Cl)o1,-1%,25%,27%,-10%,-2,0
COc1ccc(N2CCN(C(=O)CC34CC5CC(CC(C5)C3)C4)CC2)c([N+](=O)[O-])c1,-72%,?,?,-1%,-4,3
COC(=O)c1ccc(CNCC(=O)Nc2ccc(C(=O)OC)cc2)cc1,14%,0.93µM*,?,4%,-11,4
CCOc1ccc(C(=S)NC2CCCCC2)cc1,3%,127%,93%,1%,139*,52*
CCc1nnc(NC(=O)c2ccc(OC)cc2)s1,2%,-26%,i,.,93*,28*
Cc1nc(N2CCC(C)CC2)c2nnn(Cc3ccccc3)c2n1,-95%,15µM*,12µM*,-31%,56*,12
O=c1[nH]cnc(O)c1C(c1cccc([N+](=O)[O-])c1)c1c(O)nc[nH]c1=O,1%,51%,45%,0%,-11,0
Cc1cc2c(c(=O)n1-c1ccccc1)C1O[C@](c3ccsc3)(Cc3ccccc31)O2,0%[6.58 µM],1.7µM*,?,-14%,i,11
Cc1ccc(CN2[C@@H](CC3CCCCC3)COCCS2(=O)=O)cc1,-4%,?,34%,5%,-5,-4
COc1ccc(-c2noc(CN(C)Cc3ccccc3)n2)cc1,2%,?,21%,-14%,18,11*
CN(C)c1ccc(/C=N/N=C/c2ccccc2O)cc1,2%,197%,79%,-22%,171*,76*
COc1ccc(-c2csc(N(CCCN(C)C)C(=O)c3ccc(C)cc3)n2)cc1,-1%,?,8.3µM*,5%,-5,-4
CC(=O)CSc1ncnc2c1cnn2-c1ccccc1,-1%,-10%[5.75 µM],156%,.,91*,36*
CCOc1ccc(/C=N/NC(=S)Nc2c(C)cccc2C)cc1,?,2.6µM*,.,1%,-5,10
CCN(c1ccccc1)S(=O)(=O)c1ccc(C(=O)Nc2nnc(-c3ccco3)o2)cc1,2%,?,?,.,-7,-5
CN(CC(=O)NC1CCCCCC1)S(=O)(=O)c1ccc(F)cc1,-1%,42%,25%,9%,-5,6
CCCCCN(C(=O)CCC(=O)OCC(=O)N1CCC(C)CC1)c1c(N)n(CCCC)c(=O)[nH]c1=O,-7%,45%,15%,.,.,.
C=CCOc1ccc(C2C(C(=O)c3ccco3)=C(O)C(=O)N2c2nnc(C)s2)cc1 (stereo unspecified),0%,49%,-13%,15%,71*,23*
SMILES,SARS PLP yeast,Pf growth 96h,Pf growth 48h,NS1 inh,Shiga toxin inh,CHX counter
COc1ccc(/C=C2\CCn3c2nc2cc(C(=O)O)ccc2c3=O)cc1O,16%,13µM*,-7%,?,4,4
CCOC(=O)N1CCN(C(=O)/C(=C/c2ccc(N(C)C)cc2)NC(=O)c2ccccc2)CC1,-1%,?,?,.,.,.
CN(C(=O)c1ccc2c(=O)n3c(nc2c1)CCCCC3)c1ccccc1F,-4%,?,7%,0%,-1,17*
Fc1ccc(-n2nnc(-c3ccccc3Br)n2)cc1,-3%,?,3%,?,-2,3
Cc1ccc(NC(=O)c2cccs2)cc1,-13%,66%,.,-83%,81,53*
COc1ccc(CNC(=S)N/N=C/c2ccc(OC)c(OC)c2)cc1,0%,19%,28%,4%,17,21*
Cc1cc(C)n(Cc2nc3ccccc3n2C)n1,1%,0%,0%,-3%,11,-2
COC(=O)c1ccc(NC(=O)Nc2cccc(F)c2)cc1,-1%,11%,335%,-35%,86*,54*
Cc1nn(-c2ccccc2)c(C)c1/C=N/NC(=O)c1cc(-c2ccccc2)n[nH]1,-11%,9.3µM*,15µM*,4%,14,7
COc1ccc(N=c2oc3cc(O)ccc3cc2C(=O)Nc2ccccn2)cc1OC,0%,-11%,4.7µM*,.,93,18
O=S(=O)(NC1CCCCCC1)c1cccc2cccnc12,1%,5.2µM*,-7%,-5%,5,-2
NS(=O)(=O)c1ccc(CCNC(=O)c2cc3ccccc3oc2=O)cc1,1%,?,35%,9%,.,2
Cc1cc(S(=O)(=O)NCCN(C)C)c(C)s1,-9%,?,0%,-4%,-7,-2
COc1cccc(N(C(=O)CNC(=O)c2ccco2)C(C(=O)NC2CCCC2)c2ccco2)c1 (stereo unspecified),3%,-2%,?,4%,-7,-5
Oc1ccc(Cl)cc1C1=NNC(c2ccc(Cl)cc2)C1 (stereo unspecified),-99%,?,?,-52%,31*,30*
O=C(Oc1ccc2ccc(O)cc2c1)C1CCCCC1,-1%,30%,13%,-10%,-13,1
CCCOC(=O)Nc1ccc(N2CCCCC2)cc1,.,41%,132%,-17%,56*,34*
CCN(CC)c1ccc(/C=N/NC(=O)c2nnn(-c3nonc3N)c2C(C)C)c(O)c1,?,7.4µM*,3.7µM*,-53%,-17,3
COc1ccc(Cc2nnc(SCC(=O)Nc3ccc(N4CCOCC4)cc3)o2)cc1,-1%,-21%,25%,8%,-9,-1
Nc1ncc(Br)cc1S(=O)(=O)NCCc1ccccc1,-1%,-21%,5%,-1%,-5,-4
O=C1CCN(C(=O)CCCn2c(=O)oc3ccccc32)CC1,3%,5%,207%,.,30,-4
COc1ccccc1OCC(O)CN1CCN(C(=O)c2ccccc2)CC1 (stereo unspecified),5%,?,-14%,-2%,-5,-1
COc1ccc(C(=O)NC2CCCc3ccccc32)c(OC)c1OC (stereo unspecified),-2%,4%,2%,-7%,-8,-2
